The values that follow come from PubChem BioAssay (NCATS).

Several values for one entry are separate records, joined by “and”; a condition that tells them apart may be missing. Identical values can stand only once. Results filed as inconclusive are left out. Activity calls are given as the source filed them. Unless noted, calls come from the whole dose curve; as a rule, active = well fitted curve in the direction sought with a large enough effect; inconclusive = small, poorly fitted or top-dose-only effect, or another doubt; inactive = no such curve, though single readings can be large; an effect the other way counts as inactive or inconclusive.

Experiment [1] in a line: Primary qHTS for inhibitors of nuclear receptor binding SET domain protein 2 (NSD2) in an RCH-ACV wild type WT cells (2C) (AID 1645877; note: nearly all actives have a fitted effect of over 70% in size; note: potency is the fitted concentration of half-maximal effect). (Quantitative high-throughput screening tests each substance at several concentrations.)
Experiment [2] in a line: NCATS anti-infectives library activity on HEK293 viability as a counter-qHTS vs the C. elegans viability qHTS (AID 1745854). Note: potency is the fitted concentration of half-maximal effect. A digest of the protocol: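 Cytotoxicity counter-screen to a worm viability qHTS: CellTiter-Glo luminescence read 10 min after reagent addition. Compounds (final up to 41.7 uM, a 1:5 dilution series) incubated 24 hr at 37C with 1,500 HEK293 cells per well; digitonin control.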

The target of experiment [3] is Rap guanine nucleotide exchange factor 3 (Homo sapiens) (UniProt O95398). The experiment can be described thus: Confirmatory qHTS for agonist of cAMP-regulated guanine nucleotide exchange factor 3 (EPAC1) (AID 1645881). Note: nearly all actives have a fitted effect of over 75% in size. Note: potency is the fitted concentration of half-maximal effect.
Rap guanine nucleotide exchange factor 3 (Homo sapiens), sequence (O95398 whole entry, looked up): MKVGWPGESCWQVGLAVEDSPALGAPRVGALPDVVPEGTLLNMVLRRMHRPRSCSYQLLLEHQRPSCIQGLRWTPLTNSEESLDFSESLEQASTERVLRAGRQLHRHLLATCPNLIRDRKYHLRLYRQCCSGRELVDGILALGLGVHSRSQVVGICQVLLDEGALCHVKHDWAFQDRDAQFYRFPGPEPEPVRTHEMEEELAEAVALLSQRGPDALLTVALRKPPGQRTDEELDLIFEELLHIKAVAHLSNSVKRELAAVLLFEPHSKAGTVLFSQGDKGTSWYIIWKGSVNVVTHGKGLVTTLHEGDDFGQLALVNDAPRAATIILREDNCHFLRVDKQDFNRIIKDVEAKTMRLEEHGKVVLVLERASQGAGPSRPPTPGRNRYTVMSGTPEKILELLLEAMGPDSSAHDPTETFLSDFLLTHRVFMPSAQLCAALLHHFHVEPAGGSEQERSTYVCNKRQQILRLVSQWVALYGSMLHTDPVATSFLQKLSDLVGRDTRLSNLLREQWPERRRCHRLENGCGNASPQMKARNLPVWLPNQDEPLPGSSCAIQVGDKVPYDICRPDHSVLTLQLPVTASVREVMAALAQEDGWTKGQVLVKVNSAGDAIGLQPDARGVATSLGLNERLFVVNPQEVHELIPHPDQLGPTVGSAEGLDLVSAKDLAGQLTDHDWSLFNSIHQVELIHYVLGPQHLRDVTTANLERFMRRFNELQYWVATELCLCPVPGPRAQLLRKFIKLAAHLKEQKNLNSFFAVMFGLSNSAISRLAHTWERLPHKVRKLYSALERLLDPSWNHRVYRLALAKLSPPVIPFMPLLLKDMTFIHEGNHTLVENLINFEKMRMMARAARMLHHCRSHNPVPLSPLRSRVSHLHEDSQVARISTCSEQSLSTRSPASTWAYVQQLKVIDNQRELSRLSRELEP
Experiment [4] concerns the target Rap guanine nucleotide exchange factor 4 (Homo sapiens) (UniProt Q8WZA2). The experiment can be described thus: Confirmatory qHTS for agonist of cAMP-regulated guanine nucleotide exchange factor 4 (EPAC2) (AID 1645884).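 Note: nucleotide exchange releases bodipy-GDP from Rap1 and this lowers its fluorescence; nearly all actives have a fitted effect of over 65% in size.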 Note: potency is the fitted concentration of half-maximal effect.
For experiment [5] the target is unchanged. In words: Confirmatory qHTS for antagonist of cAMP-regulated guanine nucleotide exchange factor 4 (EPAC2) (AID 1645885). For activity change, negative = inhibition: % is set by controls: 0 for no effect and ±100 for the full control effect. Note: nearly all actives have a fitted effect of over 25% in size. Note: potency is the fitted concentration of half-maximal effect.
Experiment [6] deals with Catechol O-methyltransferase (Homo sapiens) (UniProt P21964). In words: Confirmatory Screen for Target Class Profiling of Small Molecule Inhibitors of Methyltransferases (AID 1745852; calls by dose curve; for activity change, negative = inhibition: % is set by controls: 0 for no effect and ±100 for the full control effect). The settings on record: MTase-Glo luminescence, SAH detection, recombinant enzyme; measured here: COMT max response; stronger effect = lower value.
Catechol O-methyltransferase (Homo sapiens), sequence (P21964 whole entry, looked up): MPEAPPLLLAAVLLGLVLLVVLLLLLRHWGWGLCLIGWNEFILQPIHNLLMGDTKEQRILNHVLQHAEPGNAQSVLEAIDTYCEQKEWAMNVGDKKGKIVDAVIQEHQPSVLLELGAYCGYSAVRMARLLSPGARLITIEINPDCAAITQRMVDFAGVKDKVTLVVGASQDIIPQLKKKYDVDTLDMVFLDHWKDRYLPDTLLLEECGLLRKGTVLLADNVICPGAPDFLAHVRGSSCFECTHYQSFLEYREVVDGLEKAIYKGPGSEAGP
Experiment [7] concerns the target Guanidinoacetate N-methyltransferase (Homo sapiens) (UniProt Q14353). The description is as above. The settings on record: MTase-Glo luminescence, SAH detection, recombinant enzyme; at 57.3 µM (top of the series).
For experiment [8], the target named is Nicotinamide N-methyltransferase (Homo sapiens) (UniProt P40261). The description is as above. The settings on record: MTase-Glo luminescence, SAH detection, recombinant enzyme; measured here: NNMT max response; stronger effect = lower value.
Nicotinamide N-methyltransferase (Homo sapiens), sequence (P40261 whole entry, looked up): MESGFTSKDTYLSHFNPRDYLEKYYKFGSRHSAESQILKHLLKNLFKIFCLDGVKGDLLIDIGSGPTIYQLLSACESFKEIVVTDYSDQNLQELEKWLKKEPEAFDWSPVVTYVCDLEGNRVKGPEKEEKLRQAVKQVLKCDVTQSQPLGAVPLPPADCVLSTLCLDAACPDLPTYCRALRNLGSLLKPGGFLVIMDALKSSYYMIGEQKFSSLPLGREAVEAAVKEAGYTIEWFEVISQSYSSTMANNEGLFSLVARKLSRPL
Experiment [9] deals with Phenylethanolamine N-methyltransferase (Homo sapiens) (UniProt P11086). Described as above. The settings on record: MTase-Glo luminescence, SAH detection, recombinant enzyme; measured here: PNMT max response; stronger effect = lower value.
Phenylethanolamine N-methyltransferase (Homo sapiens), sequence (P11086 whole entry, looked up): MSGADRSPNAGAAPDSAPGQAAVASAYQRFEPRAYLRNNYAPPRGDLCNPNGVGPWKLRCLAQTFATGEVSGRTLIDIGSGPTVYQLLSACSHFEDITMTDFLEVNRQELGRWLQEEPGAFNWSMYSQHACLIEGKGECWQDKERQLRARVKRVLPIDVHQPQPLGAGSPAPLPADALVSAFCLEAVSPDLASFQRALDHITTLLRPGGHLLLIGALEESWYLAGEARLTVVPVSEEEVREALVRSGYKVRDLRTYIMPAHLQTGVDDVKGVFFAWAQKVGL
In experiment [10] the target is Rap guanine nucleotide exchange factor 3 (Homo sapiens) (UniProt O95398). The experiment can be described thus: Confirmatory qHTS for antagonist of cAMP-regulated guanine nucleotide exchange factor 3 (EPAC1) (AID 1645880). Note: nearly all actives have a fitted effect of over 55% in size. Note: potency is the fitted concentration of half-maximal effect. A digest of the protocol:
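Released BODIPY-GDP fluoresces less than Rap1-bound BODIPY-GDP; the signal is followed at 480/540 nm at 5-min intervals over 30 min, after 5 min at room temperature. Reactions contain 100 nM EPAC1, 250 nM RAP1B-BODIPY-GDP and 50 uM GDP; results are normalized to ATA and DMSO.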

Rap guanine nucleotide exchange factor 4 (Homo sapiens), sequence (Q8WZA2 whole entry, looked up): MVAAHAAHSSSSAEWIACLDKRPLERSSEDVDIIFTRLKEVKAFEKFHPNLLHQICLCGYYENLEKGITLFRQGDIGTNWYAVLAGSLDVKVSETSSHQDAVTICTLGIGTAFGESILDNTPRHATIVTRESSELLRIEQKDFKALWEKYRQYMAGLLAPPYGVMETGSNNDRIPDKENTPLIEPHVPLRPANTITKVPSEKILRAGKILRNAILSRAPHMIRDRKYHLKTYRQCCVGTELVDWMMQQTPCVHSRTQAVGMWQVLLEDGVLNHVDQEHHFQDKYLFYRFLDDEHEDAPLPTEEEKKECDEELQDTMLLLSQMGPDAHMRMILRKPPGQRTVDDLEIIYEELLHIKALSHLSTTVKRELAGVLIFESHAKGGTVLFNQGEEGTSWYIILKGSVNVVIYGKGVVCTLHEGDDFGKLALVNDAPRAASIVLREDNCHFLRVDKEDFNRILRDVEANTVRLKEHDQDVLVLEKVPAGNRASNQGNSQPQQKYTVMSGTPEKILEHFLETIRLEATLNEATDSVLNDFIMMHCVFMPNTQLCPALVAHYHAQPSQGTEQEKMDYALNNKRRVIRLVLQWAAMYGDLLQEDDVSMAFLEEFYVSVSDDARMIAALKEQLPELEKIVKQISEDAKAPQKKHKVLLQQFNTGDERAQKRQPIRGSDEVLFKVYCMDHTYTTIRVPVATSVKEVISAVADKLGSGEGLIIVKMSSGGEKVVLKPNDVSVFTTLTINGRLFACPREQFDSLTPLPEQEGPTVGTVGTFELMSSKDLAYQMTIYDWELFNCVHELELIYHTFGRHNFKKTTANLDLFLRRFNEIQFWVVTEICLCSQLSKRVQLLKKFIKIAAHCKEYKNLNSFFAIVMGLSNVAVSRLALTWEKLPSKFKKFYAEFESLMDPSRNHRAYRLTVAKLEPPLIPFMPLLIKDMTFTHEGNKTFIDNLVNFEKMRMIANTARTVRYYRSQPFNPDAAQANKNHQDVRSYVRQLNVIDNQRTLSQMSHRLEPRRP

In the case of `CN1C(CSCC(F)(F)F)Nc2cc(Cl)c(S(N)(=O)=O)cc2S1(=O)=O` (stereo not drawn), the Potency result in [1] was “inactive”.
Regarding `CC[C@@H]([C@H](C)O)n1ncn(-c2ccc(N3CCN(c4ccc(OC[C@@H]5CO[C@@](Cn6cncn6)(c6ccc(F)cc6F)C5)cc4)CC3)cc2)c1=O`, in experiment [2], the Potency result is “inactive”.
As to `COC(=O)C1=C(C)NC(COC(N)=O)=C(C(=O)OC(C)C)C1c1cccc(Cl)c1Cl` (stereo not drawn), the Potency in experiment [1] is 11.9 µM (active); in [5], 44.1 µM (active). The Potency result in [3] and in experiment [4] was “inactive” throughout.
On to `CC1(C)OC(=O)Nc2ccc(Br)cc21`, for which the Potency entry in [1] is “inactive”.
`[O-][n+]1cccc(/C(Cl)=N/OC[C@@H](O)CN2CCCCC2)c1`: in [1], the Potency result is “inactive”.
Still for that read-out and setting: to `Cc1cccc(C)c1NC(=O)c1cc(S(N)(=O)=O)c(Cl)cc1O` belongs “inactive”.
For `Nc1nc(=O)n([C@@H]2O[C@H](CO)[C@@H](O)[C@@H]2F)cc1I`, the Potency result in experiment [2] is “inactive”.
Consider `CCOC(=O)C(=O)CCCCCCl`, for which, in experiment [1], the Potency entry is “inactive”.
As for `CCOC(=O)Cn1cccc1-c1nc(-c2ccc(OC)cc2)c(-c2ccc(OC)cc2)s1`, the Potency result in experiment [1] is “inactive”. Moreover, the values for the activity in experiment [6], in [8] and in [9] were -5.88%, -5.59% and -4.51%, respectively. Moreover, the activity change, negative = inhibition in experiment [7] is -8.59%.
Turning to `Nc1ccc2cc3ccc(N)cc3nc2c1`, the Potency is 1.68 µM (active) in experiment [1], 17.7 µM (active) in [3] and 22.3 µM (active) in experiment [4]. Also, the Potency entry in [10] and in experiment [5] was “inactive” throughout.
As to `Cc1ccccc1N1CCN(CCc2nnc3n2CCCC3)CC1`, in experiment [1], the Potency result is “inactive”.
On the same count and under the same terms, under `CCCCCCCCCCCC[N+](C)(C)Cc1ccccc1` stands 0.473 µM (active).
For the molecule `O=C(Nc1ccc(S(=O)(=O)N2CCOCC2)cc1)c1cc(Cl)ccc1NS(=O)(=O)c1ccc(Cl)s1`, in experiment [1], the Potency result was “inactive”. In addition, the Potency in experiment [10] is 35.2 µM (active); in experiment [5], 24.8 µM (active).
For `CC(C)N(CCC(=O)c1ccc2ccccc2c1)Cc1ccccc1`, the Potency in [1] is 5.25 µM (active) and 11.6 µM (active). The activity in experiment [6] was 3.44%; in [8], -17.4%; in experiment [9] it was 4.13%. The activity change, negative = inhibition in [7] stood at 9.33%.
In the case of `CCCCCCCCCCCCCCCC[n+]1ccccc1`, the figures for the Potency in [1] and in experiment [2] were 0.335 µM (active) and 11.2 µM (active), respectively.
Regarding `C[C@@H]1CCC[C@H](C)N1CCCC(O)(c1ccccc1)c1ccccn1` (stereo partly drawn), the Potency entry in experiment [1] was “inactive”.
Still for that read-out and setting: to `CN1CCCN=C1/C=C/c1cccs1` belongs “inactive”; to `COc1cc(C(=O)NC2CCCNC2)cc(OC)c1OC` (stereo not drawn), “inactive”.
Regarding `O=C1NC2CCCCN2C12CCN(CCCN1c3ccccc3CCc3ccc(Cl)cc31)CC2` (stereo not drawn), in [1], the Potency is 21.1 µM (active). Also, the activity was -2.76% in experiment [6], -29.7% in [8] and -1.01% in experiment [9]. Further, the activity change, negative = inhibition in experiment [7] was 1.64%.
The like results for `CCN1C(=O)c2ccccc2C1Nc1ccc(OCCN2CCCCC2)cc1` (stereo not drawn) were, in that order, “inactive”, -0.796%, 1.49%, 0.197% and 1.78%.
With `CN(C)c1cc2c(Nc3ccc4c(cnn4Cc4ccccc4)c3)ncnc2cn1`, the activity is 5.63% in [6], -16.7% in [8] and -3.6% in experiment [9]. Further, the activity change, negative = inhibition in [7] is 6.38%.
Turning to `O=C(c1ccco1)N1CCNCC1`, in experiment [1], the Potency result is “inactive”.
Consider `C=CC[N+]1([C@H]2C[C@H]3[C@@H]4CC[C@H]5C[C@H](OC(C)=O)[C@@H](N6CCCCC6)C[C@]5(C)[C@H]4CC[C@]3(C)[C@H]2OC(=O)CC)CCCCC1`, for which the Potency result in [1] was “inactive”. Also, the activity in experiment [6] was -2.74%; in [8], -7.38%; in experiment [9], -11.5%. Besides, in [7], the activity change, negative = inhibition was found to be 0%.
As for `COc1c(C)c2c(c(O)c1C/C=C(\C)CCC(=O)OCCN1CCOCC1)C(=O)OC2`, the Potency in experiment [1] is 0.376 µM (active). In [2], the Potency result was “inactive”.
